Publication PMC11006913
Positions count from the first letter of the chain named.

Columns and labels:
Test in all cases: PBM; 200 nM protein, PBS
Details in all cases: dsDNA, one strand shown
SHOX [1] = target: SHOX (Homo sapiens, UniProt O15266 103-189)
VENTX [2] = target: T1, VENTX (Homo sapiens, UniProt O95231 78-163, R121Q)
T1 sequence: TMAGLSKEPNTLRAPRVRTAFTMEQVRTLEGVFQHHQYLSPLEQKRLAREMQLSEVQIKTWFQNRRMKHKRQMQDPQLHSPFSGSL

VENTX [3] = target: T2, VENTX (Homo sapiens, UniProt O95231 78-163)
T2 sequence: T1 sequence with Q44R

PAX4 [4] = target: T3, PAX4 (Homo sapiens, UniProt O43316 9-242, R200K)
T3 sequence: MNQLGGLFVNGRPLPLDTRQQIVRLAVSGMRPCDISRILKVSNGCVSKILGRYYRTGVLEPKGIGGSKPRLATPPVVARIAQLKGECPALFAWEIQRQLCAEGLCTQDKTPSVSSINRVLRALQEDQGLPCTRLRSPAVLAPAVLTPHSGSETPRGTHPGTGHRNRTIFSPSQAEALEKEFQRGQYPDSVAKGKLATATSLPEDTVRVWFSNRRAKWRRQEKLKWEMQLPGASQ

VENTX [5] = target: T4, VENTX (Homo sapiens, UniProt O95231 78-163, Y115F)
T4 sequence: T1 sequence with Y38F, Q44R

PAX4 [6] = target: T5, PAX4 (Homo sapiens, UniProt O43316 9-242)
T5 sequence: T3 sequence with K192R

HESX1 [7] = target: HESX1 (Homo sapiens, UniProt Q9UBX0 95-180)
MSX2 [8] = target: MSX2 (Homo sapiens, UniProt P35548 130-214, R199I)
PAX4 [9] = target: T6, PAX4 (Homo sapiens, UniProt O43316 9-242, R200Q)
T6 sequence: T3 sequence with K192Q

SHOX [10] = target: SHOX (Homo sapiens, UniProt O15266 103-189, R173C)
PAX4 [11] = target: T7, PAX4 (Homo sapiens, UniProt O43316 9-242, F177V)
T7 sequence: T3 sequence with F169V, K192R

MSX2 [12] = target: MSX2 (Homo sapiens, UniProt P35548 130-214)
PAX4 [13] = target: T8, PAX4 (Homo sapiens, UniProt O43316 9-242, F177Y)
T8 sequence: T3 sequence with F169Y, K192R

VAX1 [14] = target: VAX1 (Homo sapiens, UniProt Q5SQQ9 86-172)
HESX1 [15] = target: HESX1 (Homo sapiens, UniProt Q9UBX0 95-180, P111T)
MSX2 [16] = target: MSX2 (Homo sapiens, UniProt P35548 130-214, F161Y)
HESX1 [17] = target: HESX1 (Homo sapiens, UniProt Q9UBX0 95-180, F115L)
VAX1 [18] = target: VAX1 (Homo sapiens, UniProt Q5SQQ9 86-172, T142I)
PAX4 [19] = target: T9, PAX4 (Homo sapiens, UniProt O43316 9-242, R227W)
T9 sequence: T3 sequence with K192R, R219W

VAX1 [20] = target: VAX1 (Homo sapiens, UniProt Q5SQQ9 86-172, K157R)
VAX1 (Homo sapiens, UniProt Q5SQQ9 86-172, K157R), sequence (Q5SQQ9 86-172 K157R): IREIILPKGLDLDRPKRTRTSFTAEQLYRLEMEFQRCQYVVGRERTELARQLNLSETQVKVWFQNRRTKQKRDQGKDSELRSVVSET

HESX1 (Homo sapiens, UniProt Q9UBX0 95-180, F115L), sequence (Q9UBX0 95-180 F115L): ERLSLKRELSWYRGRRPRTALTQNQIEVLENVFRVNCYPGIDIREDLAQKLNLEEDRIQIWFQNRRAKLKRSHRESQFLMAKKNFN
VAX1 (Homo sapiens, UniProt Q5SQQ9 86-172), sequence (Q5SQQ9 86-172): as the sequence (Q5SQQ9 86-172 K157R) above, with R72K counted along it
MSX2 (Homo sapiens, UniProt P35548 130-214, F161Y), sequence (P35548 130-214 F161Y): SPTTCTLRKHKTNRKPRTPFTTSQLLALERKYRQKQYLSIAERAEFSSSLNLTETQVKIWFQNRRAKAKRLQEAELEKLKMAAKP
MSX2 (Homo sapiens, UniProt P35548 130-214), sequence (P35548 130-214): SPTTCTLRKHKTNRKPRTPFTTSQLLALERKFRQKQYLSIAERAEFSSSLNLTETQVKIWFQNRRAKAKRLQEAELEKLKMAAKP
VAX1 (Homo sapiens, UniProt Q5SQQ9 86-172, T142I), sequence (Q5SQQ9 86-172 T142I): as the sequence (Q5SQQ9 86-172 K157R) above, with T57I, R72K counted along it
HESX1 (Homo sapiens, UniProt Q9UBX0 95-180), sequence (Q9UBX0 95-180): as the sequence (Q9UBX0 95-180 F115L) above, with L21F counted along it
HESX1 (Homo sapiens, UniProt Q9UBX0 95-180, P111T), sequence (Q9UBX0 95-180 P111T): as the sequence (Q9UBX0 95-180 F115L) above, with P17T, L21F counted along it
SHOX (Homo sapiens, UniProt O15266 103-189), sequence (O15266 103-189): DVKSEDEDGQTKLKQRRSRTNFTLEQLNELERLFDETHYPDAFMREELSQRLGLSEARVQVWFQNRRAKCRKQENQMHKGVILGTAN
MSX2 (Homo sapiens, UniProt P35548 130-214, R199I), sequence (P35548 130-214 R199I): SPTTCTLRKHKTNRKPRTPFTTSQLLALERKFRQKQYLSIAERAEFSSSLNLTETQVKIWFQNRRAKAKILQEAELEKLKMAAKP
SHOX (Homo sapiens, UniProt O15266 103-189, R173C), sequence (O15266 103-189 R173C): as the sequence (O15266 103-189) above, with R71C counted along it

Sequence	binding signal (SHOX [1])	binding signal (VENTX [2])	binding signal (VENTX [3])	binding signal (PAX4 [4])	binding signal (VENTX [5])	binding signal (PAX4 [6])	binding signal (HESX1 [7])	binding signal (MSX2 [8])	binding signal (PAX4 [9])	binding signal (SHOX [10])	binding signal (PAX4 [11])	binding signal (MSX2 [12])	binding signal (PAX4 [13])	binding signal (VAX1 [14])	binding signal (HESX1 [15])	binding signal (MSX2 [16])	binding signal (HESX1 [17])	binding signal (VAX1 [18])	binding signal (PAX4 [19])	binding signal (VAX1 [20])
AATTAATG	11.8 upbm affinity estimate (log intensity, higher = more binding, comparable within an allelic series)	12 upbm affinity estimate (log intensity, higher = more binding, comparable within an allelic series)	12.5 upbm affinity estimate (log intensity, higher = more binding, comparable within an allelic series)	11.9 upbm affinity estimate (log intensity, higher = more binding, comparable within an allelic series)	11.8 upbm affinity estimate (log intensity, higher = more binding, comparable within an allelic series)	12.5 upbm affinity estimate (log intensity, higher = more binding, comparable within an allelic series)	12.1 upbm affinity estimate (log intensity, higher = more binding, comparable within an allelic series)	12.5 upbm affinity estimate (log intensity, higher = more binding, comparable within an allelic series)	12.3 upbm affinity estimate (log intensity, higher = more binding, comparable within an allelic series)	9.48 upbm affinity estimate (log intensity, higher = more binding, comparable within an allelic series)	10.6 upbm affinity estimate (log intensity, higher = more binding, comparable within an allelic series)	13.5 upbm affinity estimate (log intensity, higher = more binding, comparable within an allelic series)	11.2 upbm affinity estimate (log intensity, higher = more binding, comparable within an allelic series)	13.1 upbm affinity estimate (log intensity, higher = more binding, comparable within an allelic series)	10.7 upbm affinity estimate (log intensity, higher = more binding, comparable within an allelic series)	13.2 upbm affinity estimate (log intensity, higher = more binding, comparable within an allelic series)	7.83 upbm affinity estimate (log intensity, higher = more binding, comparable within an allelic series)	12.9 upbm affinity estimate (log intensity, higher = more binding, comparable within an allelic series)	11.1 upbm affinity estimate (log intensity, higher = more binding, comparable within an allelic series)	12.8 upbm affinity estimate (log intensity, higher = more binding, comparable within an allelic series)
TAATTATA	12.3 upbm affinity estimate (log intensity, higher = more binding, comparable within an allelic series)	11.9 upbm affinity estimate (log intensity, higher = more binding, comparable within an allelic series)	12.4 upbm affinity estimate (log intensity, higher = more binding, comparable within an allelic series)	11.7 upbm affinity estimate (log intensity, higher = more binding, comparable within an allelic series)	11.8 upbm affinity estimate (log intensity, higher = more binding, comparable within an allelic series)	12.2 upbm affinity estimate (log intensity, higher = more binding, comparable within an allelic series)	12.9 upbm affinity estimate (log intensity, higher = more binding, comparable within an allelic series)	13 upbm affinity estimate (log intensity, higher = more binding, comparable within an allelic series)	12.1 upbm affinity estimate (log intensity, higher = more binding, comparable within an allelic series)	9.85 upbm affinity estimate (log intensity, higher = more binding, comparable within an allelic series)	10.7 upbm affinity estimate (log intensity, higher = more binding, comparable within an allelic series)	14 upbm affinity estimate (log intensity, higher = more binding, comparable within an allelic series)	11 upbm affinity estimate (log intensity, higher = more binding, comparable within an allelic series)	13.3 upbm affinity estimate (log intensity, higher = more binding, comparable within an allelic series)	11.5 upbm affinity estimate (log intensity, higher = more binding, comparable within an allelic series)	13.6 upbm affinity estimate (log intensity, higher = more binding, comparable within an allelic series)	8.06 upbm affinity estimate (log intensity, higher = more binding, comparable within an allelic series)	13.4 upbm affinity estimate (log intensity, higher = more binding, comparable within an allelic series)	11.1 upbm affinity estimate (log intensity, higher = more binding, comparable within an allelic series)	13.4 upbm affinity estimate (log intensity, higher = more binding, comparable within an allelic series)
